Among the data in PubChem BioAssay are z-score values, retold here.

“And” between values parts separate entries of the source, which are not always exact repeats. Identical values can stand only once.

The nature of the assay: compound effects on lung adenocarcinoma cell viability – A549, calcein-AM fluorescence, 48 h, basal, profiling panel (AID 1162). Also: test concentration not given here. Particulars: higher = more signal.
Take `C=CCN(CCCCC)C(=O)C(c1cccs1)N(C(=O)/C=C\C(=O)O)c1ccc(CCO)cc1` (stereo unspecified): the z-score is 1.11 and 0.437.

On to `C=C(C)C(=O)OC[C@@H]1CN2[C@@H](CC[C@@H](C)[C@@H]2c2ccc(Br)cc2)C(=O)O1`, for which the z-score is 0.254.

Take `COC(=O)C1=C2N(Cc3ccccc3)C(C)=C(C(=O)OC)[C@@H](c3ccccc3)N2C(=O)[C@](O)(C(=O)OC)C1`: the z-score is -0.104 and 1.11.

For `C=C[C@@H](C)[C@@H](O)c1ccc(OCCO)cc1`, the z-score is -0.61 and 0.227.

Turning to `C=CCN(Cc1ccccc1)C(=O)C1N(C(C)(C)CO)C(=O)C2C(C(=O)O)C3C=CC21O3` (stereo unspecified), the z-score was -0.535 and -0.297.

As for `C=CCN(C(=O)C1N(C(C)(C)CO)C(=O)C2C(C(=O)O)C3C=CC21O3)c1ccc(OC)cc1` (stereo unspecified), the z-score is 0.396 and 0.242.

Take `COC(=O)c1c2oc(c1C(=O)OC)C(=O)N[C@@H](Cc1ccccc1)Cn1cc(nn1)C1(CCCCC1)NC(=O)N[C@H](CO)CC2`: the z-score was 2.13 and 1.06.

Consider `C=C[C@H](C)[C@H](O)c1ccc(O)c2ccccc12`, for which the z-score was 0.0619 and 0.429.

`CCOC(=O)C[C@H]1[C@H](OC(=O)c2ccccc2-c2ccccc2)[C@@H](NC(=O)Cc2ccc(OC)cc2)c2cc(OCCCO)ccc2N1C(=O)c1ccc2ccccc2n1`: the z-score was 0.637 and 1.07.

`CC(C)OC(=O)C=C1C[C@@H](c2ccccc2)O[C@@H](c2ccccc2)O1`: the z-score was 0.604 and -0.204.

For the compound `COC(=O)C1=C(C)N(Cc2ccccc2)C2=C(C(=O)c3ccccc3)[C@H](c3ccccc3)[C@@](O)(C(=O)OC)C(=O)N2[C@@H]1c1ccccc1`, the z-score was 0.369 and 0.44.

In the case of `COC(=O)[C@@]1(Cc2ccc(F)cc2)[C@H]2c3cc(C(=O)N4CCCC4)n(Cc4c(CO)[nH]cc(C)c4=O)c3C[C@H]2CN1C(=O)c1ccccc1`, the z-score was -1.51 and -0.994.

As for `C[N+](C)(C)CCCCCCNC(=O)[C@H]1C[C@H]2C(=O)N[C@@H](CCCC[N+](C)(C)C)C(=O)N2[C@H]1c1ccc(O)cc1`, the z-score was -0.512 and 0.597.

In the case of `CC(CO)N1C(=O)[C@@H]2C3C(=O)OCCC=C[C@H]3OC23C=CCN(CCN2CCOCC2)C(=O)[C@@H]13` (stereo partly specified), the z-score is -0.438 and -0.439.

For `CCCC[C@@H]1CN2[C@H](c3ccc(Br)cc3)[C@@H](C)CC[C@H]2C(=O)O1`, the z-score was 1.03 and 0.449.

Consider `CO[C@H]1COC(=O)CC=C[C@H](C)[C@H](OC)COC(=O)[C@@H](C)COC(=O)CC=C[C@@H]1C`, for which the z-score is -0.26 and 0.27.
